# Assay outcomes (PubChem)
# The list is not random: actives were taken first. Their share in the collection is about 3.8%.
# HepG2 tox-1 = HepG2 cytotoxicity, counter-screen for TGF-b inhibitors; HepG2 CAGA-GFP viability, ATP luminescence, 18 h; Potency, µM (highest dose often 46.1 µM), without a hit: at the highest dose activity change, negative = cytotoxicity, usual class: cytotoxic; 0.76% of 410,000 active
#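 HepG2 CAGA-GFP cells (1000/well, DMEM with 1% FBS) received compound, then TGF-beta at 500 pg/mL final, and were incubated 18 hours at 37 degrees C. Viability was read by CellTiter-Glo luminescence. Media-only wells were set as complete cell-killing and DMSO as no toxicity.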
# A549 viability = counter-screen for Nrf2 inhibitors: cytotoxicity in A549 cells; A549 ARE-Fluc cells, CellTiter-Fluor viability, 18-24 h; AID 504648; Potency, µM (titrated, usually from 46 µM), for the others: at the top dose activity change, negative = cytotoxicity, most hits filed as inhibitors; 0.16% of 390,000 active; also: % is scaled to controls: 0 for no effect and ±100 for the full control effect
#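 A549 ARE_Fluc cells in 5% FBS OPTI-MEM were exposed to compounds in concentration-response for 18-24 h at 37 deg C. Viability was read by CellTiter-Fluor fluorescence (Ex 405/Em 525) after 30 min, before the luciferase read.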
# Nrf2 inh = inhibitors of Nrf2 signaling; A549 ARE-Fluc reporter, luciferase luminescence, 18-24 h; 2.1% of 360,000 active; AID 504444; Potency, µM (titrated, usually from 46 µM), for the others: at the highest dose activity change, negative = inhibition, most hits filed as inhibitors; also: % is scaled to controls: 0 for no effect and ±100 for the full control effect; nearly all actives have a fitted effect of over 60% in size
#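 In this cell-based qHTS, ARE-driven firefly luciferase in A549 cells reports Nrf2 activity; the luminescent signal after BugLite lysis is the measured value, with a prior CellTiter-Fluor read for cell health.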
# ATXN2 expr inh = ATXN2 expression inhibition. 0.72% of 360,000 active. HEK-293 ATXN2-luciferase reporter, luminescence, 24 h. Potency, µM (highest dose often 57 µM), for inactives: at the top dose activity change, negative = inhibition, actives largely listed as inhibitors; also: % is scaled to controls: 0 for no effect and ±100 for the full control effect; nearly all actives have a fitted effect of over 55% in size
#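 qHTS (up to 57 uM final) was run with 24 h compound exposure of reporter cells at 37 °C. Each well was multiplexed: SteadyGlo luminescence measured ATXN2-luciferase expression after a fluorogenic Gly-Phe-AFC viability readout (25 uM final).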
# TGFb SMAD3 inh = blocks TGF-b signaling. HepG2 CAGA-GFP TGF-b/SMAD3 reporter, GFP fluorescence, 18 h; TGF-beta stimulated, 500 pg/mL final. Potency, µM (highest dose often 46.1 µM), without a hit: at the highest dose activity, negative = inhibition, usual class: inhibitors. 1.2% of 410,000 active. AID 588855; also: % is scaled to controls: 0 for no effect and ±100 for the full control effect; nearly all actives have a fitted effect of over 65% in size
#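 GFP signal (ex488/em500-530) from TGF-beta-stimulated HEPG2 CAGA-GFP cells, 500 pg/mL final, 18 h at 37 degrees C in DMEM plus 1% FBS, normalized to unstimulated and DMSO-stimulated controls.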
# ATXN viability = cell viability loss in ATXN counter-screen; Potency, µM (doses to about 56.7 µM), usual class: cytotoxic; 0.49% of 400,000 active; S2 cells (HEK-293 line with an ATXN2-luciferase reporter) viability, CellTiter-Fluor protease fluorescence, 24 h; AID 651635; also: nearly all actives have a fitted effect of over 40% in size
# TGFb confirm = TGF-b pathway inhibition, cherry-pick retest | shares compounds with TGFb SMAD3 inh | HepG2 CAGA-GFP TGF-b reporter, GFP fluorescence, 18 h; cells stimulated with TGF-beta, 500 pg/mL | Potency, µM (series often up to 46.1 µM), inactives show at the top dose activity, negative = inhibition, most hits filed as inhibitors | 63% of 1,600 active; also: % is scaled to controls: 0 for no effect and ±100 for the full control effect; nearly all actives have a fitted effect of over 65% in size
# HepG2 tox-2 = HepG2 cytotoxicity, TGF-b inhibitor counterscreen | shares compounds with TGFb SMAD3 inh | HepG2 CAGA-GFP viability, ATP luminescence, 18 h; cells stimulated with TGF-beta, 500 pg/mL | Potency, µM (top dose mostly 46.1 µM), for the others: at the highest dose activity, negative = cytotoxicity, most hits filed as inhibitors | 27% of 1,600 active | AID 720535; also: % is scaled to controls: 0 for no effect and ±100 for the full control effect; nearly all actives have a fitted effect of over 70% in size
# TGFb CCL64 inh = TGF-b inhibition, CCL64 orthogonal assay | shares compounds with TGFb SMAD3 inh | CCL64 CAGA-GFP reporter, TGF-b stimulated, GFP fluorescence, 18 h | Potency, µM (top dose mostly 46.1 µM), inactives show top-dose activity, negative = inhibition, most hits filed as inhibitors | 41% of 1,600 active; also: nearly all actives have a fitted effect of over 65% in size
# COP TGFb inh = validation of TGF-b inhibitors in HepG2 COP promoter reporter; shares compounds with TGFb SMAD3 inh; HepG2 COP-GFP TGF-b reporter, GFP fluorescence, 18 h; cells stimulated by added recombinant TGF-beta; Potency, µM (top dose mostly 46.1 µM), for the others: top-dose activity, negative = inhibition, usual class: inhibitors; 3% of 1,600 active; AID 720537; also: nearly all actives have a fitted effect of over 70% in size
# The depositor's hits bear a star; i = inactive; u = inconclusive; x = not tested or not shown; [ ] = dose if it differs, or a comment. Calls follow the shape of the dose curve; as a rule, active = well fitted curve in the direction sought with a large enough effect; inconclusive = small, poorly fitted or top-dose-only effect, or another doubt; inactive = no such curve, though single readings can be large; an effect the other way counts as inactive or inconclusive. Potency is read from the fitted curve at half-maximal effect.
SMILES,HepG2 tox-1,A549 viability,Nrf2 inh,ATXN2 expr inh,TGFb SMAD3 inh,ATXN viability,TGFb confirm,HepG2 tox-2,TGFb CCL64 inh,COP TGFb inh
CC(=O)N1CCN(Cc2nc3cc(NC(=O)c4ccccc4Cl)ccc3n2C)CC1,-4%,-16%,-25%,-13%,-3%,i,x,x,x,x
Oc1c(N=Nc2nn[nH]n2)ccc2ccccc12,5.6µM*,x,x,-32%,4.5µM*,22µM*,7.3µM*,15µM*,21µM*,u
FC(F)Oc1ccc(-c2csc(=Nc3cccnc3)n2CC2CCCO2)cc1 (centres undefined),-54%,0%,15µM*,-27%,u,i,12%,-30%,-5%,24%
CC(Nc1ccccc1CO)C(=O)Nc1cccc(Cl)c1Cl (centres undefined),-32%,-4%,0%,u,4µM*,i,5.2µM*,2.1µM*,-20%,-15%
Cc1ccc(Cn2nnc3c(=O)[nH]c(C4CCN(S(=O)(=O)c5cc(C)ccc5C)CC4)nc32)cc1,-24%,-22%,u,-3%,16µM*,i,21µM*,-19%,u,36%
C/C=C1\COC(C(=O)NCc2ccccc2)(C(F)(F)F)C=C1C=C1CCCCC1 (centres undefined),-12%,12%,-25%,-8%,11µM*,i,u,-24%,u,0%
COc1ccc(-n2cnc3c(c2=N)C(c2cccc(OC)c2)c2c(ccc4ccccc24)O3)cc1 (centres undefined),x,-4%,u,x,x,x,x,x,x,x
Cc1ccc(SC(C)C(=O)NCc2ccncc2)cc1 (centres undefined),-28%,1%,2%,5%,u,i,u,3%,14%,-8%
Cc1nn2c(C)c(C(=O)NCc3cccc(Br)c3)cnc2c1-c1ccccc1,-2%,-2%,u,x,0%,x,x,x,x,x
CCOC(=O)c1c(C)[nH]c(CCC(=O)NCCCN2CCN(c3ccccc3F)CC2)c1C,-34%,0%,x,x,u,x,x,x,x,x
CCOc1ccc(N/C(N)=N/c2nc(C)cc(C)n2)cc1,-28%,0%,-13%,x,u,u,-28%,-26%,u,8%
Cc1ccc(COc2ccccc2-c2cc(C(=O)N/N=C/c3cccnc3)[nH]n2)cc1,-21%,-17%,u,u,11µM*,u,u,u,23µM*,19%
CCCOc1ccc(F)cc1-c1cc(C(=O)Nc2ccc(C)c(NS(C)(=O)=O)c2)[nH]n1,-30%,x,x,0%,18µM*,i,u,u,23µM*,50%
O=C(Nc1cccnc1)c1ccc([N+](=O)[O-])s1,11µM*,-15%,u,u,10µM*,i,15µM*,23µM*,u,u
CC(=O)Oc1c(Cl)cc(Cl)cc1/C=C/c1ccc2ccccc2n1,-90%,9%,16%,-6%,0%,x,x,x,x,x
Cn1c(=O)oc2cc(S(=O)(=O)N3CCCC(C(=O)NC4CCCc5ccccc54)C3)ccc21 (centres undefined),-35%,0%,-4%,u,0.56µM*,u,u,u,-1%,71%
CC(c1ccncn1)N(C)C(=O)c1ccc2oc(Cc3ccccc3)nc2c1 (centres undefined),-20%,11%,u,37%,1%,i,x,x,x,x
COc1ccc(-c2c/c(=N\c3nc(-c4ccccc4)c(C)s3)c3ccccc3o2)cc1O,-15%,u,u,u,8.9µM*,x,8.2µM*,u,4.1µM*,37%
CN(c1cccc(NC(=O)CN(c2cccc(Cl)c2)S(=O)(=O)c2ccccc2)c1)S(C)(=O)=O,-40%,-3%,-19%,4%,u,i,-6%,-28%,u,4%
O=C(/C=C/Nc1ccc(Br)cn1)c1cccc(OC(F)F)c1,-10%,0%,u,x,-3%,i,x,x,x,x
COc1cccc(-c2nc(CS(=O)(=O)CC(=O)Nc3c(C)cccc3C)c(C)o2)c1,-14%,6%,0%,-12%,-23%,u,x,x,x,x
CC(C)C[C@H]1CNC(=S)N1C[C@H]1CCCN1C[C@H](Cc1ccccc1)N1C[C@H](Cc2ccc(O)cc2)N(CCc2ccccc2)C1=S,-9%,x,x,u,7.1µM*,u,12µM*,-24%,u,12%
Cc1csc2c(N3CCN(S(=O)(=O)c4ccc(Cl)cc4)CC3)ncnc12,-6%,5%,u,-13%,-10%,i,x,x,x,x
C[C@@H]1CCCCO[C@@H](CN(C)C(=O)C2CCCCC2)[C@@H](C)CN([C@H](C)CO)C(=O)c2cc(NC(=O)NC3CCCCC3)ccc2O1,-45%,x,x,u,-8%,u,x,x,x,x
O=C(CCN1C(=O)C2C3CCC(C3)C2C1=O)Nc1ccc(F)cc1 (centres undefined),-10%,5%,-2%,-3%,23%,i,x,x,x,x
O=C1CC(N2CCc3ccccc32)C(=O)N1c1ccc(F)cc1 (centres undefined),0%,-1%,8%,11%,2%,i,x,x,x,x
COc1ncnc2c1ncn2CCCNCc1ccccn1,-18%,x,x,0%,-7%,i,x,x,x,x
C[C@H](CO)N1C[C@H](C)[C@@H](CN(C)S(=O)(=O)c2ccc(Oc3ccccc3)nc2)OCc2cn(nn2)CCCC1=O,7%,x,x,-2%,u,i,x,x,x,x
CCOC(=O)c1ccc(NC(=O)CCc2c(C)nc3nc[nH]n3c2=O)cc1,3%,-8%,9%,5%,4%,i,x,x,x,x
Nc1nc2c(ncn2[C@@H]2O[C@H](CNS(=O)(=O)c3cccnc3)[C@@H](O)[C@H]2O)c(=O)[nH]1,10%,x,x,5%,6%,i,x,x,x,x
